This note sets out measurements from PubChem BioAssay (Tox21).

Records with an inconclusive call do not appear. Activity calls are given as the source filed them. Calls come from the whole dose curve. Residues, ends and D or L forms follow the SMILES beside them.

Test [1] addresses Acetylcholinesterase (Homo sapiens) (UniProt P22303). The test is described as follows: Acetylcholinesterase (AChE) small molecule antagonists: colormetric cell-based qHTS assay (AID 1347395). Note: nearly all actives have a fitted effect of over 30% in size. Put shortly:
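Quantitative HTS in attached SH-SY5Y cells: 30 min compound exposure, then 90 min with acetylthiocholine and DTNB at 37 C; colour from thiocholine reports AChE activity.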
In general terms: Quantitative high-throughput screening tests each substance at several concentrations.

Test [2] has the same target. The test is described as follows: Acetylcholinesterase (AChE) small molecule antagonists: enzyme-based qHTS assay (AID 1347397). Note: nearly all actives have a fitted effect of over 55% in size. Particulars: Potency: AChE enzyme activity inhibition; outcome: AChE enzyme activity inhibition. Put shortly: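 Recombinant human AChE, dispensed at 50 mU/mL, was preincubated with Tox21 10K compounds or DMSO vehicle for 30 min at room temperature. DTNB plus acetylthiocholine was then added, and thiocholine was measured colorimetrically after a further 10 min.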

The target is the same in test [3]. The test is described as follows: Acetylcholinesterase (AChE) small molecule antagonists: fluorescence cell-based qHTS assay (AID 1347398). Note: nearly all actives have a fitted effect of over 50% in size. The note with it: Potency: AChE activity; outcome: AChE activity. Put shortly:
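Human SH-SY5Y cells were plated overnight at 37 C, exposed to compound for 30 min at 37 C, 5% CO2, then given acetylthiocholine plus Thiolite Green for 40 min at room temperature; thiocholine fluorescence (Ex/Em 490/520 nm) reports endogenous AChE activity.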

Test [4] shares this target. Briefly: Acetylcholinesterase (AChE) small molecule antagonists: enzyme-based qHTS assay with human liver microsomes (AID 1347399). Note: nearly all actives have a fitted effect of over 60% in size. Particulars: Potency: qHTS inhibition; outcome: qHTS inhibition. Summed up: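 Recombinant human AChE (50 mU/mL in the enzyme mix) and human liver microsomes (0.25 mg/mL final) were preincubated with compound and NADPH (0.25 mg/mL final) for 30 min at 37 C. Acetylthiocholine/DTNB was then added; thiocholine was read colorimetrically after 10 min at room temperature.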
Potency is the fitted concentration of half-maximal effect.

Chain of Acetylcholinesterase (Homo sapiens) (P22303 whole entry, looked up): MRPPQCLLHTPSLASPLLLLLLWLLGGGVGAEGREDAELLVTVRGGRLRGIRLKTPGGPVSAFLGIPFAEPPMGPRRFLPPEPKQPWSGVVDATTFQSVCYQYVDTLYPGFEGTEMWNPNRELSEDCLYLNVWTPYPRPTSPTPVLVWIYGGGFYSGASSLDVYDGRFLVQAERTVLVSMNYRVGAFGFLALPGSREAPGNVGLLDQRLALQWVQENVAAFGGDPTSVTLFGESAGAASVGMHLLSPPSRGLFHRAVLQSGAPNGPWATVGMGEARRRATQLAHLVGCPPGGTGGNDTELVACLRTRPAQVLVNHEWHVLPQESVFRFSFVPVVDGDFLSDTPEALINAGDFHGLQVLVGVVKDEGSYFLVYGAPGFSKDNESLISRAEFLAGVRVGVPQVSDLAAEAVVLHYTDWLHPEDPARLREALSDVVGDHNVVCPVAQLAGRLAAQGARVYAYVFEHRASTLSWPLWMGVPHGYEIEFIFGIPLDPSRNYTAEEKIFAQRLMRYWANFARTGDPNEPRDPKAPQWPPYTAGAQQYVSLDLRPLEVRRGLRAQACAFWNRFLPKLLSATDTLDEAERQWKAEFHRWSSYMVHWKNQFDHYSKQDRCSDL

With `CCCCCCCCc1ccc(Nc2ccc(CCCCCCCC)cc2)cc1`, the Potency entry in test [1], in test [2], in test [3] and in test [4] was “inactive” throughout.

Turning to `O=C1OC(=O)C2CCCCC12` (configuration not stated), the Potency entry in test [1], in test [2], in test [3] and in test [4] was “inactive” each time.

With `O=C(O)/C=C/c1ccc(/C=C/C(=O)O)cc1`, the Potency entry in test [1], in test [2], in test [3] and in test [4] was “inactive” throughout.

As for `CC(=O)N[C@@H](CO)C(=O)N[C@@H](CC(=O)O)C(=O)N[C@@H](CCCCN)C(=O)N1CCC[C@H]1C(=O)O` (Ac-SDKP-OH), the Potency result in test [1], in test [2], in test [3] and in test [4] was “inactive” throughout.

`CN(C)CCCO[C@@H]1[C@H]2OC(C)(C)O[C@H]2O[C@@H]1C(O)CO` (some centres not stated): the Potency result in test [1], in test [2], in test [3] and in test [4] was “inactive” throughout.

Take `CCCC1CCC(=O)CC1`: the Potency result in test [1], in test [2], in test [3] and in test [4] was “inactive” each time.

With `OC1CCC(C2CCCCC2)CC1` (configuration not stated), the Potency entry in test [1], in test [2], in test [3] and in test [4] was “inactive” each time.

As for `OCC(CO)n1cnc(-c2ccc(F)cc2)c1-c1ccnc(Oc2ccccc2)n1`, the Potency entry in test [1], in test [2], in test [3] and in test [4] was “inactive” throughout.

For the compound `CC(C)(C)C(=O)Oc1ccc(S(=O)(=O)Nc2ccccc2C(=O)NCC(=O)O)cc1`, the Potency entry in test [1], in test [2], in test [3] and in test [4] was “inactive” throughout.

On to `COc1cc2nc(N(C)CCCNC(=O)C3CCCO3)nc(N)c2cc1OC` (configuration not stated), for which the Potency in test [1] was 17.4 µM (active); in test [2], 24.5 µM (active); in test [3], 15.5 µM (active). Further, the Potency result in test [4] is “inactive”.

`CCOC(=O)c1cnc2c(cnn2CC)c1NN=C(C)C`: the Potency result in test [1], in test [2], in test [3] and in test [4] was “inactive” throughout.

For the compound `Cc1nc2ccccc2n1Cc1ccc(Cl)cc1`, the Potency entry in test [1], in test [2], in test [3] and in test [4] was “inactive” throughout.

Regarding `CCC(=O)OC/C=C(\C)CCC=C(C)C`, the Potency entry in test [1], in test [2], in test [3] and in test [4] was “inactive” throughout.

Regarding `CC1(C)CC(O)CC(C)(C)N1[O]`, the Potency result in test [1], in test [2], in test [3] and in test [4] was “inactive” each time.

With `CCO[Si](CCC1CCC2OC2C1)(OCC)OCC` (configuration not stated), the Potency result in test [1], in test [2], in test [3] and in test [4] was “inactive” each time.

`C=CC(=O)[O-].C=CC(=O)[O-].[Zn+2]`: the Potency result in test [1], in test [2], in test [3] and in test [4] was “inactive” throughout.

In the case of `CC(=O)c1ccc2c(c1)N(CCCN1CCC(CCO)CC1)c1ccccc1S2`, the Potency is 38.9 µM (active) in test [1] and 17.4 µM (active) in test [3]. In addition, the Potency result in test [2] and in test [4] was “inactive” throughout.

Take `CC(C)CCCCCCOC(=O)CCCCC(=O)OCCCCCCC(C)C`: the Potency result in test [1], in test [2], in test [3] and in test [4] was “inactive” each time.

For `C=CS(=O)(=O)O`, the Potency entry in test [1], in test [2], in test [3] and in test [4] was “inactive” in each case.

For the compound `CCCCCCC(=O)OCC`, the Potency result in test [1], in test [2], in test [3] and in test [4] was “inactive” each time.

As for `CC(=O)CC(=O)Nc1ccc2[nH]c(=O)[nH]c2c1`, the Potency result in test [1], in test [2], in test [3] and in test [4] was “inactive” in each case.

For `CCOc1ccc2c(c1)C(C)CC(C)(C)N2` (configuration not stated), the Potency entry in test [1], in test [2], in test [3] and in test [4] was “inactive” each time.

As to `CCOC(=S)SSC(=S)OCC`, the Potency entry in test [1], in test [2], in test [3] and in test [4] was “inactive” throughout.

Turning to `CC12CC3CC(C)(C1)CC(N)(C3)C2`, the Potency entry in test [1], in test [2], in test [3] and in test [4] was “inactive” throughout.

For the compound `CC(C)COC(=O)COc1cc(Cl)c(Cl)cc1Cl`, the Potency entry in test [1], in test [2], in test [3] and in test [4] was “inactive” each time.

Consider `CC(C)C1CCC(O)CC1` (configuration not stated), for which the Potency result in test [1], in test [2], in test [3] and in test [4] was “inactive” each time.

In the case of `CCN1CCC[C@H]1CNC(=O)c1c(OC)ccc(Br)c1OC`, the Potency result in test [1], in test [2], in test [3] and in test [4] was “inactive” throughout.

For `[Cl][Eu]([Cl])[Cl]`, the Potency result in test [1], in test [2], in test [3] and in test [4] was “inactive” in each case.

As to `CN1CCC(=C2c3ccccc3Sc3ccccc32)CC1`, the Potency result in test [1], in test [2], in test [3] and in test [4] was “inactive” in each case.

In the case of `CCOC(=O)OC(=O)OCC`, the Potency entry in test [1], in test [2], in test [3] and in test [4] was “inactive” in each case.

Turning to `O=[N+]([O-])c1cncn1CCN1CCOCC1`, the Potency result in test [1], in test [2], in test [3] and in test [4] was “inactive” throughout.

`CCCCCCC1CCC(=O)O1` (configuration not stated): the Potency result in test [1], in test [2], in test [3] and in test [4] was “inactive” throughout.

With `COC(=O)/C=C(/C)N`, the Potency result in test [1], in test [2], in test [3] and in test [4] was “inactive” in each case.

Regarding `OCCNCc1ccccc1`, the Potency entry in test [1], in test [2], in test [3] and in test [4] was “inactive” throughout.

`Cc1c(Cl)cccc1Nc1ccccc1C(=O)O`: the Potency result in test [1], in test [2], in test [3] and in test [4] was “inactive” each time.

Consider `O=C(O)/C=C/c1ccc(O)c(O)c1`, for which the Potency result in test [1], in test [2], in test [3] and in test [4] was “inactive” in each case.

`CCN(CC)CCOc1ccc2c(c1)C(=O)c1cc(OCCN(CC)CC)ccc1-2`: the Potency in test [1] was 0.776 µM (active); in test [2], 1.55 µM (active); in test [3], 0.55 µM (active); in test [4] it was 5.49 µM (active).

Take `Cc1onc(-c2ccccc2)c1-c1ccc(S(N)(=O)=O)cc1`: the Potency result in test [1], in test [2], in test [3] and in test [4] was “inactive” in each case.

`O=S(O)CO`: the Potency result in test [1], in test [2], in test [3] and in test [4] was “inactive” each time.

Consider `CNCCO`, for which the Potency entry in test [1], in test [2], in test [3] and in test [4] was “inactive” in each case.

Consider `CC(C)CCCCOC(=O)c1ccccc1C(=O)OCCCCC(C)C`, for which the Potency entry in test [1], in test [2], in test [3] and in test [4] was “inactive” in each case.

Turning to `Cc1cccc(C)c1NC(=O)CN(CC(=O)O)CC(=O)O`, the Potency result in test [1], in test [2], in test [3] and in test [4] was “inactive” in each case.

As for `C=CC(=O)OCCn1c(=O)n(CCOC(=O)C=C)c(=O)n(CCOC(=O)C=C)c1=O`, the Potency result in test [1], in test [2], in test [3] and in test [4] was “inactive” throughout.
